Methyltransferases: Primary Screen for Target Class Profiling of Small Molecule Inhibitors of Methyltransferases | purified enzyme, MTase-Glo SAH luminescence; hits give low values | calls only at 40 µM | 25,000 tested, 3.9% active; call rule not given here
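Each enzyme was assayed with SAM and its substrate. SAH formation detected by MTase-Glo luminescence; single-point 40 uM screen[…].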
Numbers without * were called inactive; i = inactive; + = active, no number; ! = not active in a repeat. This excerpt belongs to a sample that is enriched for hits. % is set by controls: 0 for no effect and ±100 for the full control effect.

SMILES	Methyltransferases
N#Cc1cnc2cnc(NCc3cccnc3)cc2c1Nc1ccc(F)c(Cl)c1	+
COc1cc2c(Nc3ccc(NC(=O)c4ccccc4)cc3)ncnc2cc1OCCCN1CCOCC1	i
CCC(C)NC(=O)c1ccc2c(=O)n(C)c3nnc(SCc4ccccc4)n3c2c1 (stereo not drawn)	i
O=C(/C=C/c1ccc(O)c(O)c1)OCc1ccccc1O[C@@H]1O[C@H](CO)[C@@H](O)[C@H](O)[C@H]1O	i
CC(=O)O[C@@H]1[C@@H](CO)O[C@@](CO)(O[C@H]2O[C@H](COC(=O)/C=C/c3ccccc3)[C@@H](O)[C@H](O)[C@H]2O)[C@H]1O	i
COc1cccc(CN2C(=O)c3ccc(-c4ccccc4)n3CC2(C)C(=O)NC2CCC(C)CC2)c1 (stereo not drawn)	i
CCc1noc(-c2cn(C3CCN(C(=O)c4cc(Cl)ccc4F)CC3)nn2)n1	i
O=C(CSc1nnc2n(Cc3ccc(F)cc3)c(=O)c3ccccc3n12)Nc1cc(F)ccc1F	i
CCOC(=O)c1cc2n(n1)CC(C)(C(=O)NCCOC)N(c1ccc(F)cc1)C2=O (stereo not drawn)	i
NC[C@H]1O[C@@H](n2cnc3c(N)ncnc32)[C@H](O)[C@@H]1O	+
Cc1ccn(-c2cc(Cl)ccc2[C@@H](Oc2cc(-c3ccc(C[C@H](N)C(=O)O)cc3)nc(N)n2)C(F)(F)F)n1	+
O=c1[nH]c2ccc(S(=O)(=O)Nc3ccc(F)c(F)c3)cc2[nH]1	i
O=C(NC1CCN(CC(F)(F)F)CC1)c1ccc(-c2cccc(F)c2)nc1	i
C=CCn1c(=O)c2ccc(C(=O)NC(C)CC)cc2n2c(=O)n(CC(=O)Nc3cccc(C)c3)nc12 (stereo not drawn)	i
OCc1ccccc1O[C@@H]1O[C@H](CO)[C@@H](O)[C@H](O)[C@H]1O	i
Cc1c(Cl)cccc1NS(=O)(=O)c1ccc2[nH]c3c(c2c1)CCCC3	i
CC(C)CCn1c(=O)c2ccccc2n2c(=O)n(CC(=O)Nc3cccc(Cl)c3)nc12	i
O=C(c1ccccc1)N1CCCC2(CC(c3ccccc3)=NO2)C1 (stereo not drawn)	i
O=C(CCc1nnc2n(CCc3ccccc3)c(=O)c3ccccc3n12)N1CCC(N2CCCCC2)CC1	+
COc1ccc(OC)c(CCN2C(=O)c3cc4ccccc4n3CC2(C)C(=O)NC2CCCC2)c1 (stereo not drawn)	i
CCCC1c2ccc(C)n2CCN1C(=O)Nc1cc(Cl)c(OC)cc1OC (stereo not drawn)	i
Cc1cc2c(cc1CC(=O)c1sccc1S(=O)(=O)Nc1onc(C)c1Cl)OCO2	+!
CC1CCC(NC(=O)C2(C)Cn3c(cc4sccc43)C(=O)N2Cc2cccs2)CC1 (stereo not drawn)	i
CCCn1c(=O)c2ccccc2n2c(=O)n(CC(=O)c3ccc(OC)c(OC)c3)nc12	i
CCc1ccc(NC(=O)Cn2nc3nc(Nc4ccc(C)cc4)ccn3c2=O)cc1	i
SMILES	Methyltransferases
N#C/C(=C1\Nc2ccccc2S1)c1ccnc(NCCc2cccnc2)n1	+
COc1ccc(OC)c2c1cc1n2CC(C)(C(=O)NC2CCCCCC2)N(Cc2cccnc2)C1=O (stereo not drawn)	i
COc1ccc(-c2nnc3n(CCCOC(C)C)c(=O)c4ccccc4n23)cc1OC	i
COc1ccc(NC(=O)N2CCn3cccc3C2C(C)C)cc1OC (stereo not drawn)	i
CNC(=O)CN1CCC(Oc2cc3c(Nc4cccc(Cl)c4F)ncnc3cc2OC)CC1	+
CCCn1c(=O)c2ccccc2n2c(SCC(=O)NCc3ccccc3Cl)nnc12	i
Cc1ccc(S(=O)(=O)c2nnn3c2nc(N2CCC(N4CCCCC4)CC2)c2ccccc23)cc1C	+
Cc1ccc(NC(=O)CSc2nnc3n(C)c(=O)c4ccc(C(=O)NC5CCCC5)cc4n23)c(C)c1	i
COc1ccc(-c2cc3n(n2)CC(C)(C(=O)NCc2ccccc2OC)N(Cc2ccc(F)cc2)C3=O)cc1 (stereo not drawn)	i
Cc1nc2ccccc2n1CCNS(=O)(=O)c1ccc(F)cc1	i
CCCN1C(=O)c2c(C(=O)NCc3ccc(F)cc3)ncn2CC1(C)C(=O)NCc1ccc(C)cc1 (stereo not drawn)	i
Cc1ccc(C)c(N2C(=O)c3cc4sccc4n3CC2(C)C(=O)NC2CCCC(C)C2C)c1 (stereo not drawn)	i
Cc1c(OCc2cccc(-c3ccc(C(=O)O)cc3)c2)cc2c(c1C)C(=O)C(C1CCCC1)C2 (stereo not drawn)	+
O=C(/C=C/c1ccc(O)cc1)OCC1OC(O)C(OC2OC(CO)C(O)C(O)C2O)C(O)C1O (stereo not drawn)	i
CCCN1C(=O)c2cc(C(=O)NCc3cccc(C)c3)nn2CC1(C)C(=O)NC1CCCC1 (stereo not drawn)	i
CN(C)c1ccc(C2O[C@@H](c3ccccc3)C[C@H](c3ccccc3)O2)cc1 (stereo partly drawn)	i
CCOC(=O)c1cc2n(n1)CC(C)(C(=O)NCCCOC)N(c1ccc(OC)cc1)C2=O (stereo not drawn)	i
CCCn1c(=O)c2ccc(C(=O)NCC(C)C)cc2n2c(=O)n(Cc3cccc(Cl)c3)nc12	i
CC(C)Oc1ccc(CN2C(=O)c3cc4sccc4n3CC2(C)C(=O)NC2CCCCC2C)cc1 (stereo not drawn)	i
CCc1cc2c(cc3n2CC(C)(C(=O)NC2CCCCCC2)N(c2ccc(C)cc2C)C3=O)s1 (stereo not drawn)	i
CC1(C)CCCC2(C)C1C(O)C=C(CO)C2(O)CO (stereo not drawn)	i
CC(C)CC(=O)NC[C@@H]1C[C@H](F)CN1C(=O)CCCc1cccs1	i
Cc1cc(C)cc(Nc2nc(C)cc(=O)n2CC(=O)Nc2cccc(C(F)(F)F)c2)c1	i
CCN=C1N[C@@H]2[C@@H](O)[C@H](O)[C@@H](CO)O[C@@H]2S1	i
CN(c1ccccc1CNc1nc(Nc2ccc3c(c2)CC(=O)N3)ncc1C(F)(F)F)S(C)(=O)=O	+
SMILES	Methyltransferases
C=CC(=O)Nc1cccc(Nc2nc(Nc3ccc(N4CCN(C(C)=O)CC4)cc3OC)ncc2C(F)(F)F)c1	i
CCCC1CN(Cc2ccc(OC)cc2)[S+](=O)([O-])c2cnccc2O1 (stereo not drawn)	i
CC[C@H](C)C(=O)O[C@H]1C[C@@H](C)C=C2C=C[C@H](C)[C@H](CC[C@@H]3C[C@@H](O)CC(=O)O3)[C@H]21	i
CCN(CC)CCCNC(=O)CCc1nnc2n(Cc3ccc(F)cc3)c(=O)c3ccccc3n12	+
Cc1cc(=O)oc2c(C=O)c(O)ccc12	+
O=C(O)COCCN1CCN(C(c2ccccc2)c2ccc(Cl)cc2)CC1 (stereo not drawn)	i
CC1(C)CC[C@]2(C(=O)O[C@@H]3O[C@H](CO)[C@@H](O)[C@H](O)[C@H]3O)[C@H](O)C[C@]3(C)C(=CCC4[C@@]5(C)CC[C@H](O[C@@H]6OC[C@@H](O)[C@H](O)[C@H]6O)[C@@](C)(C(=O)O)C5CC[C@]43C)[C@@H]2C1 (stereo partly drawn)	i
CC(C)OCCCN1C(=O)c2cc3occc3n2CC1(C)C(=O)NC1CCCCCC1 (stereo not drawn)	i
